Measurements from ChEMBL document CHEMBL1157539, “Thousands of chemical starting points for antimalarial lead identification” (Nature, 2010).

Columns and labels:
Assay type in all cases: functional
Plasmodium falciparum [1] = test: GSK_TCMDC: Inhibition of Plasmodium falciparum 3D7 in whole red blood cells, using parasite LDH activity as an index of growth. Test compounds present at 2uM
Plasmodium falciparum [2] = test: GSK_TCMDC: Inhibition of Plasmodium falciparum Dd2 in whole red blood cells, using parasite LDH activity as an index of growth. Test compounds present at 2uM
HepG2 = test: GSK_TCMDC: Percent inhibition of human HepG2 cell line. Test compounds present at 10uM.

SMILES	Inhibition (Plasmodium falciparum [1]) [%]	Inhibition (Plasmodium falciparum [2]) [%]	Inhibition (HepG2) [%]
Cc1nc(-c2ccc3c(c2)CCN(CCC2CCC(NC(=O)c4cc5cccc(Cl)c5[nH]4)CC2)CC3)no1.Cl (stereo not drawn)	100	46	36
Cl.O=C(Nc1ccc2c(c1)CNCC2)c1ccc(-c2ccc(Cl)cc2)cc1	96	28	52
COc1cccc(CNC[C@@H](O)[C@H](Cc2ccccc2)NC(=O)c2cc(C3CCCC3)cc(N3CCCCS3(=O)=O)c2)c1.Cl	96	83	7
COc1ccc(-n2nc(C)cc2C(=O)NCc2ccc(-c3c(C)noc3C)cc2)cc1	100	92	3
CC(=O)c1ccc(NC(=O)Nc2ccc(N(C)c3ccnc(NC4CC4)n3)cc2)cc1	100	60	59
O=[N+]([O-])c1ccccc1C=NN=c1cc[nH]c2ccccc12	100	98	3
O=C(c1ccc([N+](=O)[O-])o1)N1CCN(c2ccccc2)CC1	94	72	44
O=C(NC1CCC(N2CCC(Cc3ccc(F)cc3)CC2)CC1)c1cc2ccccc2[nH]1 (stereo not drawn)	98	39	60
Oc1ccc2nc(Nc3ccccc3)nc(NCCc3ccccc3)c2c1	100	100	20
COc1cccc(-c2c(C#N)c(N)nc3c2c(C)nn3-c2ccccc2)c1O	100	100	4
Cc1ccc(CN2CCN(c3cc4c(cc3Cl)CCN4C(=O)Cc3ccc(NC(=O)c4ccc(C(F)(F)F)cc4)cc3)CC2)cc1	88	0	15
